Screening data (PubChem)
TDP1 cell noCPT – qHTS for Inhibitors of human tyrosyl-DNA phosphodiesterase 1 (TDP1): qHTS in cells in absence of CPT; 15% of 420,000 active; DT40 Tdp1-/- hTDP1 cells, no CPT, ATP luminescence, 48 h; Potency, µM (series often up to 46.2 µM), hits mostly inhibitors; note: nearly all actives have a fitted effect of over 55% in size
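Growth of hTDP1-complemented DT40 Tdp1-knockout cells is measured by ATP luminescence after at least 48 hr compound exposure at 37 °C, with DMSO substituting for the 20 nM CPT used in the parallel screen.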
IL-1B inflam inh – inflammasome signaling inhibition, IL-1 beta readout. THP-1 LPS/ATP IL-1B secretion, AlphaLISA, 16 h; stronger effect = lower value. activity change, % at 57.5 µM. 4.7% of 360,000 active; in the data active = activity change below about -50%; inconclusive = mostly about -30% to -49%
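Secreted IL-1B measured by AlphaLISA bead assay after 16 h compound exposure of THP-1 cells; compounds (final up to 57.5 uM) added 1 h before LPS (250 ng/mL) and ATP (1.25 mM) stimulation; lower signal means less secretion.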
TDP1 inh – TDP1 (human) enzyme inhibition; Q9NUW8; recombinant TDP1, AlphaScreen DNA substrate cleavage; Potency, µM (doses to about 130 µM), most hits filed as inhibitors; 0.28% of 350,000 active; note: nearly all actives have a fitted effect of over 40% in size
Target sequence (Q9NUW8 whole entry, looked up): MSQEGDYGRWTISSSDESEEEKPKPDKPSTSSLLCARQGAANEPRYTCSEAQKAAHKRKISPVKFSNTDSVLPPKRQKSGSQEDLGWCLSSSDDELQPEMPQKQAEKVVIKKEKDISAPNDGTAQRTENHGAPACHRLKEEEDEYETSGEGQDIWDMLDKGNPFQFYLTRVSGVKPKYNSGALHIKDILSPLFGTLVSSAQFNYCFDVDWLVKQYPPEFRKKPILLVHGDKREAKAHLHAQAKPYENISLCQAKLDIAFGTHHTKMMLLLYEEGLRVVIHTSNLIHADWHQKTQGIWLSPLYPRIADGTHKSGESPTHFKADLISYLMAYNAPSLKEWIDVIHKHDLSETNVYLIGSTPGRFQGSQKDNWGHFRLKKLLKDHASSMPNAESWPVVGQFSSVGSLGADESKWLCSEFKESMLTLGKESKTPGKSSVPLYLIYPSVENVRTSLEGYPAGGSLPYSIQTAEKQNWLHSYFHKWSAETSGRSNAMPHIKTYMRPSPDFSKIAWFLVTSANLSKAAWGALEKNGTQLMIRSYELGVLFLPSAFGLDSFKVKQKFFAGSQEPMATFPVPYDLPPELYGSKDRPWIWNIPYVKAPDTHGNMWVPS
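Recombinant E. coli-expressed Tdp1 (1 nM) preincubated with compound 15 min at RT, then 5'-biotin/3'-phosphotyrosine-FITC DNA substrate (15 nM) added for 5 min. AlphaScreen beads (10 ug/ml) added, 10 min RT; tyrosine-FITC cleavage read as signal loss.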
TGFb SMAD3 inh – blocks TGF-b signaling. HepG2 CAGA-GFP TGF-b/SMAD3 reporter, GFP fluorescence, 18 h; TGF-beta stimulated, 500 pg/mL final. Potency, µM (doses to about 46.1 µM), most hits filed as inhibitors. 1.2% of 410,000 active; note: nearly all actives have a fitted effect of over 65% in size
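HEPG2 CAGA-GFP, 1000 cells/well; 2 h settle, 37 C; cpd via pin tool; TGF-b 500 pg/mL final; 18 h, 37 C; GFP imaging ex488/em500-530; %Activity normalised to -TGF-b and +DMSO controls; CRC fit, curve class.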
HepG2 viability – kills HepG2 cells in TGF-b inhibitor counter-screen; HepG2 CAGA-GFP viability, ATP luminescence, 18 h; Potency, µM (series often up to 46.1 µM), actives largely listed as cytotoxic; 0.76% of 410,000 active; AID 588856
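CellTiter-Glo luminescence gave cytotoxicity after 18 hours at 37 degrees C. The cells were HepG2 CAGA-GFP in 1% FBS DMEM, stimulated with 500 pg/mL TGF-beta after compound addition. %Activity was normalised to no-cell wells (complete cell-killing) and DMSO (no toxicity), and curves were fitted and classified.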
TDP1 cell CPT – DT40-hTDP1 cell growth loss with CPT; chicken DT40 Tdp1-/-;hTDP1 cells + 20 nM CPT, ATP luminescence, 48 h; Potency, µM (top dose mostly 46.2 µM), hits mostly inhibitors; 12% of 420,000 active; AID 686979; note: nearly all actives have a fitted effect of over 55% in size
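Chicken DT40 Tdp1-/- cells stably complemented with human TDP1 were seeded at 400 cells/well in medium containing 20 nM camptothecin, exposed to pin-transferred compounds, and grown at 37 °C for at least 48 hr. Viability was read as ATP luminescence.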
Hits are given with their value. Only some compounds are listed: those with a hit (about 19% of all), similar ones and a draw of the others. Unless noted, calls come from the whole dose curve; as a rule, active = well fitted curve in the direction sought with a large enough effect; inconclusive = small, poorly fitted or top-dose-only effect, or another doubt; inactive = no such curve, though single readings can be large; an effect the other way counts as inactive or inconclusive.

What do the screens show for `COc1ccc(C2C(=O)c3ccccc3C2=O)cc1OC`?
TDP1 cell noCPT: inactive; IL-1B inflam inh: inactive; TDP1 inh: inactive; TGFb SMAD3 inh: inactive; HepG2 viability: inactive; TDP1 cell CPT: inconclusive

How did CCOc1ccc(CCNC(=O)CCCn2c(=O)c3cccn3c3cccnc32)cc1 do in these assays?
TDP1 cell noCPT: inconclusive; TDP1 inh: inactive; TGFb SMAD3 inh: inactive; HepG2 viability: inactive; TDP1 cell CPT: inconclusive

What do the screens show for `COc1ccc(-c2cc(C(F)(F)F)n3ncc(C(=O)Nc4c(C)n(C)n(-c5ccccc5)c4=O)c3n2)cc1`?
TDP1 inh: inactive

How did c1ccc(-c2ccc3[nH]ccc3c2)cc1 do in these assays?
TDP1 cell noCPT: inconclusive; IL-1B inflam inh: inactive; TDP1 inh: inactive; TGFb SMAD3 inh: inactive; HepG2 viability: inactive; TDP1 cell CPT: inconclusive

Results for CC(C)(Cc1c[nH]c2ccccc12)NCC(O)COc1ccccc1C#N (centres undefined) ?
TDP1 cell noCPT: 23.7µM; TDP1 inh: inactive; TDP1 cell CPT: 21.1µM

What do the screens show for `Cc1ccc(S(=O)(=O)N(CC(O)Cn2c3ccccc3c3ccccc32)c2cccc(C(=O)NCCO)c2)cc1` (centres undefined)?
TGFb SMAD3 inh: 13µM; HepG2 viability: 16µM

Results for COc1ccc(-c2noc(CSc3nnc(C)n3-c3ccc(C)cc3)n2)cc1OC ?
TDP1 cell noCPT: inconclusive; TDP1 inh: inactive; TGFb SMAD3 inh: inactive; HepG2 viability: inactive; TDP1 cell CPT: inconclusive

How did Cc1nnc(NC(=O)c2ccc(S(=O)(=O)N3CC(C)OC(C)C3)cc2)o1 (centres undefined) do in these assays?
TDP1 cell noCPT: inactive; IL-1B inflam inh: inactive; TDP1 inh: inactive; TGFb SMAD3 inh: inactive; HepG2 viability: inactive; TDP1 cell CPT: inactive

Results for COc1ccc(/C=N/NC(=O)c2c(-c3ccccc3)noc2C)cc1 ?
TDP1 cell noCPT: inactive; IL-1B inflam inh: inactive; TDP1 inh: inactive; TGFb SMAD3 inh: inactive; HepG2 viability: inactive; TDP1 cell CPT: inactive

What do the screens show for `CCOc1cc(/C=N/NC(=O)c2cc(-c3cccc(OC)c3)nc3ccccc23)ccc1O`?
TDP1 cell noCPT: 1.3µM; IL-1B inflam inh: inactive; TGFb SMAD3 inh: inconclusive; HepG2 viability: inactive; TDP1 cell CPT: 8.2µM

What do the screens show for `Cc1nnc(NCCc2ccccc2)c2ccccc12`?
TDP1 cell noCPT: 23µM; IL-1B inflam inh: inactive; TDP1 inh: inactive; TGFb SMAD3 inh: inactive; HepG2 viability: inactive; TDP1 cell CPT: inconclusive

What do the screens show for `COC[C@H]1OC=C[C@@H](OC)[C@@H]1OC`?
TDP1 inh: inactive

What do the screens show for `Clc1ccc[n+](CCCCC[n+]2cccc(Cl)c2)c1`?
TDP1 cell noCPT: inconclusive; TGFb SMAD3 inh: inactive; HepG2 viability: inactive; TDP1 cell CPT: inconclusive

What do the screens show for `Cc1ccccc1OCC(=O)N/N=C/c1ccc(N2CCOCC2)o1`?
TDP1 cell noCPT: inconclusive; IL-1B inflam inh: inconclusive; TDP1 inh: inactive; TGFb SMAD3 inh: 13µM; HepG2 viability: inactive; TDP1 cell CPT: inconclusive

Results for CC(/C=N/Nc1nnc2c(n1)[nH]c1ccccc12)=C\c1ccco1 ?
TDP1 cell noCPT: inconclusive; IL-1B inflam inh: inactive; TDP1 inh: inactive; TGFb SMAD3 inh: inactive; HepG2 viability: inactive; TDP1 cell CPT: 26µM

How did COc1ccc(CC(=O)Nc2cc(-c3cn4cccnc4n3)ccc2OC)cc1 do in these assays?
TDP1 cell noCPT: inconclusive; TDP1 inh: inactive; TGFb SMAD3 inh: inconclusive; HepG2 viability: inactive; TDP1 cell CPT: inconclusive

What do the screens show for `C=CCN(c1ccc(C(=O)Nc2ccc(C)c(C)c2)cc1)S(C)(=O)=O`?
TDP1 cell noCPT: inconclusive; IL-1B inflam inh: inactive; TDP1 inh: inactive; TGFb SMAD3 inh: inactive; HepG2 viability: inactive; TDP1 cell CPT: inactive

Results for CC(=O)c1ccc(N2CCN(Cc3nc(Cc4ccccc4)no3)CC2)cc1 ?
TDP1 cell noCPT: 16µM; IL-1B inflam inh: inactive; TDP1 inh: inactive; TGFb SMAD3 inh: inactive; HepG2 viability: inactive; TDP1 cell CPT: inconclusive

What do the screens show for `CCN(CC)S(=O)(=O)c1ccc(NC(=O)c2ccc(Cl)nc2)cc1`?
TDP1 cell noCPT: 23µM; IL-1B inflam inh: inactive; TDP1 inh: inactive; TGFb SMAD3 inh: inactive; HepG2 viability: inactive; TDP1 cell CPT: inconclusive

What do the screens show for `O=C(COC(=O)c1ccc(OC(F)F)cc1)NCCCN1CCCC1=O`?
TDP1 cell noCPT: inactive; IL-1B inflam inh: inactive; TDP1 inh: inactive; TGFb SMAD3 inh: inactive; HepG2 viability: inactive; TDP1 cell CPT: inactive

How did CCN(CC)CCCNC(=O)c1sc2nc3n(c(=O)c2c1C)CCCCC3 do in these assays?
TDP1 cell noCPT: inconclusive; TDP1 inh: inactive; TGFb SMAD3 inh: inactive; HepG2 viability: inactive; TDP1 cell CPT: inactive

Results for FC(F)(F)c1nnc(-c2ccccc2)nc1Oc1ccc(Cl)cc1Cl ?
TDP1 cell noCPT: inconclusive; IL-1B inflam inh: -77; TDP1 inh: inactive; TGFb SMAD3 inh: inactive; HepG2 viability: inactive; TDP1 cell CPT: inconclusive

What do the screens show for `COc1ccc(OCC(O)CN2CCCC2)cc1` (centres undefined)?
TDP1 cell noCPT: inactive; IL-1B inflam inh: inactive; TDP1 inh: inactive; TGFb SMAD3 inh: inactive; HepG2 viability: 13µM; TDP1 cell CPT: inactive

What do the screens show for `Cc1ccc2oc(=O)n(CCNC(=O)Nc3ccccc3Cl)c2c1`?
TDP1 cell noCPT: inconclusive; TDP1 inh: inactive; TGFb SMAD3 inh: inconclusive; HepG2 viability: inactive; TDP1 cell CPT: 18.4µM

What do the screens show for `Cc1ccc(S(=O)(=O)Nc2cc3c(cc2NCc2ccccc2)n(C)c(=O)n3C)c(C)c1`?
TDP1 cell noCPT: 23µM; TDP1 inh: inactive; TGFb SMAD3 inh: inactive; HepG2 viability: inactive; TDP1 cell CPT: 8.2µM

Results for CCOc1ccc2[nH]c3c(NCCc4ccc(OC)c(OC)c4)ncnc3c2c1 ?
TDP1 cell noCPT: 2.9µM; IL-1B inflam inh: -96; TDP1 inh: inactive; TGFb SMAD3 inh: inactive; HepG2 viability: inactive; TDP1 cell CPT: 4.1µM

How did Cc1ccn2c(C(=O)N/N=C\c3cccs3)c(C)nc2c1 do in these assays?
TDP1 cell noCPT: inactive; IL-1B inflam inh: inactive; TDP1 inh: inactive; TGFb SMAD3 inh: inactive; HepG2 viability: inactive; TDP1 cell CPT: inactive
